Most compounds without a hit are left out; they make up all but 1.2% or so of the library.
UBC9 SUMO inh – inhibitors of human SUMOylation (UBC9) | P63279 | HTRF SUMOylation assay, SAE1/SAE2 + UBC9, in vitro | inhibition, % at 35 µM | hit rate 0.36% among 290,000 | AID 2006; in the data active means inhibition above about 50%, passing the limit was not always enough
p97 ATPase inh – blocks human p97 ATPase activity; P55072; recombinant p97 ATPase, Kinase-Glo ATP luminescence, 3 h; inhibition, % at 8 µM; hit rate 0.42% among 220,000; AID 1481; in the data active means inhibition above about 15%;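 further: 0% = DMSO vehicle and 100% = wells lacking enzyme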
FAS TE block – inhibitors of human fatty acid synthase thioesterase domain; recombinant FAS-TE, OMFH fluorogenic substrate, fluorescence endpoint; hit rate 0.67% among 360,000; P49327; AID 602261; inhibition, % at 15 µM;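 active means compounds whose normalised, plate-corrected inhibition of enzyme fluorescence in the single-dose primary screen is 50% or more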;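 further: 0% = DMSO with enzyme and 100% = substrate without enzyme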
Redox H2O2 prof – compounds producing H2O2 with reducing agent – biochemical, NIH compound library profiling, artefact control for MLSCN library redox annotation, primary screen; hit rate 0.03% among 200,000; DTT-dependent redox cycling H2O2, phenol red/HRP absorbance; 100% = 100 µM peroxide control, 0% = buffer; activation, % at 10 µM;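 active means activation of at least 50% relative to the plate's high and low controls in the primary single-dose screen; inactive means activation below 50%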;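 further: compound incubated with DTT at 0.8 mM final as the reducing agent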
Furin inh – inhibitors of human furin; hit rate 0.061% among 220,000; AID 463115; inhibition, % at 20 µM or 30 µM; purified furin, fluorogenic substrate cleavage; in the data active means inhibition above about 25%
PKD1 inh – PKD1 (human) kinase inhibition | Q15139 | PKD1 kinase fluorescence polarization assay | inhibition, % (test concentration not listed) | hit rate 0.056% among 200,000 | AID 797; in the data active means inhibition above about 50%
Target sequence (Q15139 whole entry, looked up): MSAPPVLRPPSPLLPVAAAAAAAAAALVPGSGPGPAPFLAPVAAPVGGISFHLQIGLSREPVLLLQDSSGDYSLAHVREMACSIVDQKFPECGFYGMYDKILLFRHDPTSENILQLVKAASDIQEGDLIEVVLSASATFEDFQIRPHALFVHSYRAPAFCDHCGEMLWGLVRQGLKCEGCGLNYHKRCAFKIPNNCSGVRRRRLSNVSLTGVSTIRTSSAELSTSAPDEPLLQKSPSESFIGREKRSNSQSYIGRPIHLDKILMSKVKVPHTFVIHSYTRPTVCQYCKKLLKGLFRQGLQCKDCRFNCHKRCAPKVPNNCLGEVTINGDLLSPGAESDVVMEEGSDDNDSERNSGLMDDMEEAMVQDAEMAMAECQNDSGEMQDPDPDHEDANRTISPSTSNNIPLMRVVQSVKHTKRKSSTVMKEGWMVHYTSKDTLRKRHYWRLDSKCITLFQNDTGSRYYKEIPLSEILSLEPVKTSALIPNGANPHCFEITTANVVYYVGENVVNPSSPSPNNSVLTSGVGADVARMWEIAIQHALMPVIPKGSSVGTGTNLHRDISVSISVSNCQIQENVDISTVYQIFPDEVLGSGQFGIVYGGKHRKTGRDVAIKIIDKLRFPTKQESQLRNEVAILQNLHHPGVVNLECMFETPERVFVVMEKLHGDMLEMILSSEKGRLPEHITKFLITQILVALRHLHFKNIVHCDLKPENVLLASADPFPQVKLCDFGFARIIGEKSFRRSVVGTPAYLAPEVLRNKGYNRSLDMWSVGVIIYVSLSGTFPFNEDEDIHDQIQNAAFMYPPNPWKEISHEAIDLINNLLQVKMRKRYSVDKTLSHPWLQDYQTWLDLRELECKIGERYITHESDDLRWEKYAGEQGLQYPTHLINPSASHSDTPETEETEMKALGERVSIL
FAS-TE conf – confirmation of human fatty acid synthase thioesterase inhibitors; shares compounds with FAS TE block; recombinant FAS-TE, OMFH fluorogenic substrate, fluorescence; inhibition, % at 15 µM; hit rate 45% among 2,300; AID 624325;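 active means compounds inhibiting the enzyme by at least 50% at 15 µM in any one of the replicates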;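 further: 0% = enzyme with DMSO only and 100% = wells lacking enzyme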
* marks the source's active call; other numbers are inactive results; nt = not tested or not shown.

SMILES	UBC9 SUMO inh	p97 ATPase inh	FAS TE block	Redox H2O2 prof	Furin inh	PKD1 inh	FAS-TE conf
COC(=O)c1ccccc1NC(=S)NC(NC(=O)COc1ccccc1)C(Cl)(Cl)Cl (configuration not stated)	13.8	-0.6	71.0*	1.5	-10.2	10.0	36.5
NC(=S)n1[nH]c(-c2ccc([N+](=O)[O-])cc2)c(N=Nc2ccccc2[N+](=O)[O-])c1=O	27.8	-2.9	22.9	-0.3	-5.8	-5.7	nt
COC(=O)c1ccccc1NC(=S)NC(NC(=O)c1ccco1)C(Cl)(Cl)Cl (configuration not stated)	-7.6	-2.0	50.5*	1.6	-16.6	-2.1	42.0
O=C(c1ccc2c(c1)OCO2)N1CCC2(CC1)Oc1ccc(Cl)cc1C(=O)C21CC(c2ccccc2)=NO1 (configuration not stated)	-30.7	nt	53.7*	nt	-15.2	nt	6.2
Cc1cc(NC(=O)CSc2nnc(CNC(=O)c3c(F)cccc3F)o2)no1	9.2	nt	-5.9	nt	nt	nt	nt
O=C(Nc1ccccc1)c1cc(C2CCCCN2C(=O)c2ccccc2)on1 (configuration not stated)	nt	nt	4.0	nt	nt	nt	nt
CCCCN(C(=O)c1cc2c(s1)CCC2)c1c(N)n(CCC)c(=O)[nH]c1=O	nt	nt	-7.1	nt	nt	nt	nt
CC1CCN(C(=O)c2ccc3c(Cl)c4c(nc3c2)CCCC4)CC1	-6.5	-3.6	71.3*	-0.7	-22.9	-2.3	78.3*
Cc1c(Cl)c(=O)oc2cc(OCC(=O)N3CCCC(C)C3)ccc12 (configuration not stated)	nt	nt	63.9*	nt	nt	nt	63.1*
N#CCCN(CCC#N)S(=O)(=O)c1ccc(C(=O)Nc2nc(-c3ccccc3)c(C(=O)c3ccccc3)s2)cc1	-75.6	7.4	57.5*	nt	-4.7	nt	11.7
CN1CCN(c2nc3ccccn3c(=O)c2/C=C(\C#N)S(=O)(=O)c2ccccc2)CC1	-11.5	6.2	3.3	nt	-2.1	nt	nt
Cc1nc2ccc([N+](=O)[O-])cc2c(=O)n1Cc1ccc(Cl)cc1	2.6	nt	82.8*	nt	nt	nt	84.8*
COC(=O)c1ccccc1NC(=O)COC(=O)c1ccc(C)c(NC(=O)c2ccco2)c1	37.2	-5.8	70.9*	-2.4	-10.1	7.4	16.9
Cc1ccc(NC(=O)CSc2nc3nn(-c4ccccc4)c(=O)c-3c3n2CCCCC3)cc1F	nt	nt	74.4*	nt	nt	nt	31.1
Cc1ccccc1-n1c(=O)/c(=C\c2ccco2)s/c1=C(/C#N)C(=O)Nc1ccccc1	45.8	4.3	62.0*	1.4	-17.3	5.7	18.4
COCCCN1C(=O)C(CC(=O)NCCc2ccccn2)CC(C(=O)N2CCCCCC2)=C1C (configuration not stated)	nt	nt	-1.7	nt	nt	nt	nt
COc1cc2cc(CN(Cc3cccs3)C(=S)Nc3ccccc3)c(=O)[nH]c2cc1OC	-15.6	4.9	78.6*	-0.1	-33.5	11.7	30.6
O=C(CN1C(=O)NC2(CCCCC2)C1=O)NCCc1ccccc1	nt	nt	-4.6	nt	nt	nt	nt
Cc1cc(C)c([N+](=O)[O-])cc1NCC(=O)N1CCN(c2ccccc2)CC1	-6.9	-3.6	77.9*	-2.3	-14.8	1.9	65.7*
CC(=O)c1ccc(N2CCN(S(=O)(=O)c3ccc(-c4cnc(C5CC5)o4)cc3)CC2)cc1	nt	nt	57.1*	nt	nt	nt	42.8*
COc1ccc(N(CC(=O)Nc2ccc(OC)cc2OC)S(=O)(=O)c2ccccc2)cc1	6.5	1.4	38.0	-0.2	-14.1	-1.8	nt
CC(NC(=O)Cn1cc([N+](=O)[O-])cn1)c1ccc(C(C)(C)C)cc1 (configuration not stated)	nt	nt	75.7*	nt	nt	nt	55.4*
Cc1cccn2c(=O)c(/C=C(\C#N)C(=O)NCc3ccco3)c(N3CCCC(C)C3)nc12 (configuration not stated)	11.2	2.3	40.8	0.1	-3.3	-3.5	nt
CC1(C(=O)Nc2ccc3c(c2)OCCO3)CCN1C(=O)CC1CCCC1 (configuration not stated)	nt	nt	-5.9	nt	nt	nt	nt
O=C(CSc1nc2cc(Cl)ccc2c(=O)n1Cc1ccco1)Nc1ccc(S(=O)(=O)N2CCOCC2)cc1	-15.0	6.0	87.6*	0.7	-24.6	2.8	17.9
COc1cc(/C=C/C(O)=C/C(=O)/C=C/c2ccc(O)cc2)ccc1O	nt	nt	0.2	nt	nt	nt	nt
